Results from PubChem BioAssay AID2546 (National Center for Advancing Translational Sciences (NCATS), 2010).
Out of some 310,000 compounds screened, about 11,000 (3.5%) were called active. Roughly 8% stayed inconclusive and do not appear here. The full list was thinned out, with actives kept by preference. Unmarked numbers belong to inactive results. The call rests on the fitted dose curve; in most records, active means well fitted inhibition curve with a large enough effect; inconclusive means small, poorly fitted or top-dose-only effect, or effect the other way; inactive means flat fitted curve, though single readings scatter.

Experiment: VP16 counterscreen qHTS for inhibitors of ROR gamma transcriptional activity;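 further: Gal4-VP16 expression switched on by copper sulfate through the metallothionein promoter; nearly all actives have a fitted effect of over 50% in size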
Conditions: Drosophila S2 Gal4-VP16 UAS-luciferase, luminescence, 20 h; series mostly up to 53.6 µM; activity, negative = inhibition: at the top concentration
On the % scale 0 is the no-effect control and ±100 the full control effect; potency means the concentration at half of the fitted maximal effect.

SMILES	activity, negative = inhibition	Potency
CCCCNC(=O)CCn1c(=S)[nH]c2cc3c(cc2c1=O)OCO3	-11.1%	
Cc1nn(C(C)C(=O)NCCC2=CCCCC2)c(=O)c2nn(-c3ccccc3)c(C)c12 (centres undefined)	8.83%	
Cc1c(NC(=O)/C=C/C(=O)O)cccc1[N+](=O)[O-]	-4.39%	
Cc1ccnc(NS(=O)(=O)c2ccc(NC(=O)c3ccc(S(=O)(=O)N4CCOCC4)cc3)cc2)n1	-1.2%	
CCSc1nnc(-c2cc3c(s2)-c2ccccc2CC3)o1		2.51 µM (active)
O=C(Nc1ccccc1C(=O)NCCCn1ccnc1)c1ccc(Cl)cc1Cl	-8.8%	
CCn1c(NC(=O)c2nn(C)cc2Br)nc2ccccc21		5.01 µM (active)
O=C(Oc1ccc(-c2nc(-c3ccccn3)no2)cc1)c1ccccc1		6.31 µM (active)
O=C(c1cc2ccccc2o1)N1CCN(c2cccc(C(F)(F)F)c2)CC1	-18.6%	
CC(=O)Nc1cccc(C(=O)Nc2nc(C)cs2)c1	-5.52%	
COc1ccccc1CC(=O)NCCc1c[nH]c2ccccc12	1.31%	
CCOC(=O)c1ccc(NC(=O)Cn2cnc3cc(C)c(C)cc32)cc1		7.08 µM (active)
CCn1cc(CN2CCN(CC(C)(C)C)C(CCO)C2)c2ccccc21 (centres undefined)	0.311%	
Nc1nc(Nc2ccccc2F)nc(NC2CCCCC2)c1[N+](=O)[O-]	-20.7%	
CCc1ccc(NC(=O)CN2CCC(C(=O)c3ccc(OC)cc3)CC2)cc1	0.735%	
CCOC(OCC)c1ccc(/C=C\c2nccc(N)n2)cc1	-13.3%	
Cc1ccccc1N1CCN(C2CCCN(C(=O)c3cn4c(C)cccc4n3)C2)CC1 (centres undefined)	2.74%	
O=C(CSc1nc(-c2ccccc2)cs1)Nc1cccc([N+](=O)[O-])c1	-25.9%	
COc1ccc(-n2c(=O)[nH]c3cc(C(=O)NCCc4ccc(OC)c(OC)c4)ccc3c2=O)c(OC)c1	-6.3%	
O=C(CN1CCCC1)Nc1sc2c(c1C(=O)Nc1ccccc1)CCCC2		10 µM (active)
O=C(Nc1nnc(-c2ccccc2)o1)c1cc(-c2cccs2)nc2ccccc12		1 µM (active)
COc1ccc(C=C(C#N)C#N)c(CSc2ccccn2)c1		15.8 µM (active)

SMILES	activity, negative = inhibition	Potency
O=C(O)CN1c2cccc3cccc(c23)S1(=O)=O		inactive
CC1CCN(S(=O)(=O)c2ccc3[nH]c(=O)ccc3c2)CC1	-0.775%	
CC(=O)NC(=O)c1ccccc1O	-11.3%	
CCOC(=O)c1c(C)[nH]c(C(=O)NCc2ccccc2OC)c1C	-2.66%	
O=C(/C=C/c1ccc(Cl)c([N+](=O)[O-])c1)c1cccnc1	3.34%	
CN(C)c1ccc(-c2nnc(-c3cccnc3)o2)cc1	-28.8%	
CCCCn1c(N)c(N(CCOC)C(=O)c2oc3ccc(OC)cc3c2C)c(=O)[nH]c1=O	12.1%	
Clc1ccc(C2CC(c3cccs3)n3ncnc3N2)cc1Cl (centres undefined)		17.8 µM (active)
Cc1noc(C)c1CCC(=O)N1CCCC(CO)(Cc2ccccc2)C1 (centres undefined)	-1.97%	
O=C(Cc1cccs1)N/N=C/c1ccc(OCc2ccccc2)cc1	-2.33%	
COc1ccc(C(=O)CSc2nc(C)cc(C)n2)cc1[N+](=O)[O-]	8.46%	
Cc1cccc(-n2ncc(C#N)c2-n2cccc2)c1	5.67%	
Fc1ccc(-c2ccc(NCCN3CCOCC3)nn2)cc1	-0.209%	
CCc1nnc(NS(=O)(=O)c2ccc(N=Cc3c(C)[nH]n(-c4ccc(C)cc4)c3=O)cc2)s1	0.41%	
COC(=O)c1cc(S(=O)(=O)N2CCN(c3cc(C)ccc3C)CC2)c[nH]1	-10.5%	
O=C(NNC(=O)C(O)c1ccccc1)NC1CCCCC1 (centres undefined)	-6.21%	
CCCCc1cc(=O)oc2c(C)c(OCC(=O)N3CCC(C(N)=O)CC3)ccc12	4.32%	
Cc1cccc(C)c1NC(=O)C(c1ccccc1)N1CC(=O)Nc2ccccc21 (centres undefined)	1.67%	
Fc1ccc(/C=N/n2c(COc3ccccc3)n[nH]c2=S)cc1	-7.22%	
COc1ccc(OC)c(NC(=O)CN(C)CCOc2ccc(Br)cc2)c1	-7.46%	
Cc1cccc(C)c1NC(=O)N1CC(C)OC(C)C1 (centres undefined)	-3.53%	
CCCc1ccc(OCCNC(=O)c2ccco2)cc1	-28.8%	

SMILES	activity, negative = inhibition	Potency
Oc1ccc(N=Nc2nccs2)c(O)c1	1.19%	
Cc1ccc(/C=C2/SC(=S)N(CCC(=O)NCCCN3CCOCC3)C2=O)cc1	5.47%	
O=c1c2ccccc2nc2n1C(CSCc1cccc(C(F)(F)F)c1)CS2 (centres undefined)		7.94 µM (active)
CCOC(=O)c1cnc(Nc2nc3ccccc3o2)nc1CSC(=S)N1CCCCC1		1 µM (active)
S=c1[nH]nc(-c2cc(-c3ccsc3)n[nH]2)n1-c1ccccc1	-4.8%	
Cc1cccc(-c2nc(CS(=O)CC(=O)NC(C)CCc3ccccc3)c(C)o2)c1 (centres undefined)	3.03%	
CCCn1nnnc1NC(=O)COc1ccc(Cl)cc1C		2 µM (active)
CC(C)[C@H](NC(=O)N1CCn2c1nc1ccccc12)C(=O)NCCc1ccccc1	0%	
COc1ccc(CCC(C)N2CCc3ccccc3C2)cc1 (centres undefined)	-0.938%	
CCN(CC)c1ccc(/C=N/NC(=O)CNC(=O)c2cccnc2)cc1	2.67%	
Cc1cc(C)cc(NC(=S)NCCc2c[nH]c3ccccc23)c1		12.6 µM (active)
CCCC(C)c1nnc(NC(=O)C2CC(=O)N(c3ccc(OCC)cc3)C2)s1 (centres undefined)	4.36%	
Cc1[nH]c(C)c(S(=O)(=O)N2CCN(c3cccc(C(F)(F)F)c3)CC2)c1C(=O)N1CCCC1	2.52%	
S=C(NCc1cccnc1)Nc1ccc(Cl)cc1Cl	-10%	
CC(=N\NC(=O)c1cc(Br)ccc1O)/C(=N/O)C(=O)Nc1ccccc1		11.2 µM (active)
Cc1ccccc1-n1c(C)cc(/C=N/NC(=O)c2ccc(CN3CCOCC3)cc2)c1C	-2.91% [at 0.365 µM]	
CC(C)(C)Nc1nc(-c2ccccn2)nc2ccccc12		3.98 µM (active)
O=C(NCCS(=O)(=O)N1CCN(c2ccccc2F)CC1)c1ccc(Br)o1	1.1%	
O=C(Cc1nc2ccccc2[nH]c1=O)c1ccc(Cl)cc1	4.55%	
CC(=O)c1c(C)oc2ccc(NS(=O)(=O)c3ccc(C(=O)O)cc3)cc12	4.83%	
COc1cccc(C(=O)Nc2ccc(N3CCN(C(=O)c4ccco4)CC3)cc2)c1	0.603%	
O=C1NCC(=O)N(Cc2ccccc2)/C1=C/c1ccccc1	0.172%	

SMILES	activity, negative = inhibition	Potency
O=C(Nc1nnc(C2=COCCO2)o1)c1ccc([N+](=O)[O-])s1		3.16 µM (active)
Cc1cc(O)cc(O)c1C(=O)Cc1cnn(-c2ccccc2)c1		0.355 µM (active)
CC(=O)c1cccc(OCc2cc(C(=O)NC(C)Cc3cccnc3)no2)c1 (centres undefined)	16%	
Cc1cccc(N=Nc2c(C)[nH]n(-c3ccccc3)c2=O)c1	-25.6%	
COC(=O)C1=CN(c2ccc(F)c(F)c2)C=C(C(=O)OC)C1c1ccc([N+](=O)[O-])cc1	-3.79%	
CCOc1ccc(CC(=O)NC2CCN(Cc3ccccc3)CC2)cc1	-3.19%	
O=C(Nc1ccccc1C(F)(F)F)N1CCCC1c1cccnc1 (centres undefined)	-1.56%	
C=CCn1c(C)cc(C2=NNC(=NCC)SC2)c1C		1 µM (active)
C=CCn1c(=S)[nH]c2scc(-c3ccco3)c2c1=O		7.94 µM (active)
CSCCC(NS(=O)(=O)c1ccccc1F)C(=O)N1CC=C(c2ccccc2)CC1 (centres undefined)	-0.385%	
CCc1ccc(C(=O)NN=C2CCCCCC2)s1	-2.72%	
CCn1ccnc1CN1CCCC(C(=O)c2ccc3c4c(cccc24)CC3)C1 (centres undefined)		4.47 µM (active)
Cc1ccc(OCC(=O)Nc2ccc3oc(=O)ccc3c2)cc1C	6.56%	
COc1cccc(-c2cccc(NC(=O)C3CCN(C4CCC4)CC3)c2)c1	-0.379%	
Cc1ccc(S(=O)(=O)NC2CCCCCC2)cc1C(N)=O	-7.37%	
N#Cc1cccc(CN2CCC(=O)N([C@H](CO)c3ccccc3)CC2)c1	0.328%	
Cc1ccc(C(=O)COC(=O)CCN2C(=O)C3C4CCC(C4)C3C2=O)cc1C (centres undefined)	6.49%	
O=C(Nc1ccccc1N1CCCC1)c1ccc2ccccc2c1	-5.87%	
COc1ccc(CCc2nc(-c3cccs3)no2)cc1	6.91%	
CCCN1CNC(=S)N(CCc2ccccc2)C1		3.16 µM (active)
Cc1ccc(C(=O)CNc2ccc(F)cc2)cc1	-10.8%	
Clc1cccc(Cl)c1OCCOCCNCc1ccccc1	-8.4%	

SMILES	activity, negative = inhibition	Potency
CCOC(=O)C1(CCOc2ccccc2)CCN(Cc2ccc(C#CCCO)cc2)CC1	-12.6%	
CCc1ccc2c(c1)C1(NN=C(c3ccccc3)S1)C(=O)N2 (centres undefined)		6.31 µM (active)
COc1ccccc1OCc1ccc(C(=O)NC(C)c2ccccc2)o1 (centres undefined)	-3%	
Cc1ccc(CNC(=O)CCN2C(=O)[C@@H]3Cc4ccccc4CN3C2=O)cc1	-8.23%	
CC(C)c1ccc(C2C(C(=O)c3ccco3)=C(O)C(=O)N2CC2CCCO2)cc1 (centres undefined)	15.4%	
O=C(NCCN1CCCC(O)C1)c1cc(COc2c(F)cccc2F)on1 (centres undefined)	1.48%	
O=C(O)c1ccc(NC(=O)c2cn(-c3ccccc3)nc2-c2ccc(Cl)cc2)cc1	-9.81%	
Cc1nn(-c2ccccc2)c2c1c(C)c(CCC(=O)NCC1CCCO1)c(=O)n2C (centres undefined)	-5.19%	
COCCCNC(=O)[C@H]1N2C(=O)c3ccccc3C2SC1(C)C (some centres undefined)	-8.98%	
COc1ccc(CCNc2nc(-c3cccc(NC(C)=O)c3)cs2)cc1OC	5.47%	
CCCCC(=O)NCc1ccc(F)cc1	-3.24%	
COc1cc(C(=O)NCc2ccncc2)cc(Br)c1OCc1ccccc1	-1.79%	
COc1ccc(Sc2nc(-c3ccccc3)ncc2OC)cc1	4.2%	
CCOC(=O)c1c(NC(=S)NC)sc2c1CCCC2		1.41 µM (active)
Cn1c(CO)cnc1SCc1ccccc1	1.65%	
CCCSc1nc2sc3c(c2c(=O)n1-c1ccc(OC)cc1)CCN(C)C3	-0.0853%	
CCCNC(=O)c1cnc(-c2ccccc2)nc1-c1ccccc1	14.3%	
c1ccc2c(Nc3ccncc3)nc(-c3ccc4c(c3)OCO4)nc2c1		17.8 µM (active)
Cc1cc(C(=O)CSc2nc(N)cc(=O)[nH]2)c(C)n1-c1cccc(F)c1		17.8 µM (active)
O=C(Nc1nnc(C2CC2)s1)c1ccccn1		4.47 µM (active)
NC(=O)N1CCc2ccccc21	-1.97%	
